The values below come from PubChem BioAssay (NCI).

Compounds without any hit were thinned out: in the full panel of roughly 83,000, 20% have a hit.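 48-hour exposure, single concentration, 96-well plates; percent growth endpoint where 0 means no net growth. Active: below 10.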 Unmarked numbers belong to inactive results. Calls of active or inactive are those of the source.

One experiment concerns COLO 205 colon. As to the kind of experiment: NCI-60 one-dose screen, 48 h (100 = growth as untreated, 0 = no growth, -100 = all killed). The following applies: 10 µM unless noted.
Take `O=c1ccn(C2OC(CO)C(O)C2F)c(=O)[nH]1` (stereo unspecified): the growth was 128%.
Take `c1ccc(N2CCN(c3nncc4ccccc34)CC2)nc1`: the growth is 106%.
As to `O=[N+]([O-])c1ccc(N/N=C\c2ccccc2[N+](=O)[O-])nc1`, the growth was 133%.
Take `CCc1ccc(CCN2C(=O)c3ccccc3C2=O)nc1`: the growth was 118%.
Same read-out and setting: the figure for `O=C1C(=O)c2ccc(Br)cc2-c2cc(Br)ccc21` is 119%; for `COc1cc(/C=C/C(=O)N2CCN(C(=O)/C=C/c3ccccc3)CC2)cc(OC)c1OC` it is 113%; for `COC(=O)c1ccc2c(c1)nc(-c1ccc(O)c(OC)c1)n2-c1cc(C(C)(C)C)[nH]n1` it is 120%.
Consider `COC(=O)[C@]1(C(C)C)N[C@H](c2cn(-c3ccccc3)nc2-c2ccccc2)[C@@H]2C(=O)N(c3ccc(Cl)cc3)C(=O)[C@@H]21`, for which the growth was 106%.
On the same count and under the same terms, the figure for `C[n+]1c2ccccc2c(NC2CCNCC2)c2[nH]c3ccccc3c21` is -1.65% (active); for `COc1cc2c(cc1OCCCCCn1c(-c3ccc(OCc4ccccc4)cc3)nc3cc(N4CCOCC4)ccc31)N=C[C@@H]1CCCN1C2=O` it is -14% (active); for `CSc1nnc(C2=CC(=O)c3ccccc3C2=O)n1-c1ccccc1` it is 110%.
Regarding `COc1cccc2c1O/C(=C\c1c([N+](=O)[O-])ncn1C)C2=O`, the growth is 109%.
Same read-out and setting: the figure for `CCC1=C(c2ccc(OC)cc2)C(C)(C)Oc2c1ccc(O)c2CN1CCCC1` is 77.1%; for `CC(c1ccccn1)C(C)(O)C(C)c1ccccn1` (stereo unspecified) it is 108%.
In the case of `O=C(OCCBr)c1ccc(Cl)c([N+](=O)[O-])c1`, the growth is 106%.
In the case of `CO[C@H]1/C=C/O[C@@]2(C)Oc3c(C)c(O)c4c(O)c(c(/C=N/N5CCN(C)CC5)c(O)c4c3C2=O)NC(=O)/C(C)=C\C=C\C(C)[C@H](O)[C@@H](C)[C@@H](O)[C@@H](C)[C@@H](OC(C)=O)[C@@H]1C` (stereo partly specified), the growth is 103%.
For the molecule `CC(=O)c1nc2ccccc2n1CCn1cc(CC(N)C(=O)O)c2ccccc21` (stereo unspecified), the growth is 103%.
Take `CC[C@]1(O)CC2CN(CCc3c([nH]c4ccccc34)[C@@](C(=O)OC)(c3cc4c(cc3OC)N(C)[C@H]3[C@@](O)(C(=O)OC)[C@H](OC(C)=O)[C@]5(CC)C=CCN6CC[C@]43[C@@H]65)C2)C1` (stereo partly specified): the growth was -50.7% (active).
As to `CN(C)c1ccc(/C=C(\C#N)c2nc3ccccc3c(=O)[nH]2)cc1`, the growth was 111%.
As to `CC(=O)c1cc(C(=O)c2ccc3c(c2)Sc2ccccc2N3)c2c(C)cc(C)cn12`, the growth is -37.4% (active).
In the case of `Clc1ncn[nH]1`, the growth was 104%.
For `Cc1cc(N2CCOCC2)nc(N2CCOCC2)n1`, the growth is 118%.
Turning to `c1cncc(CNc2ccccc2-c2nnc(Nc3ccc4c(c3)OCO4)o2)c1`, the growth is -39.8% (active).
For the molecule `COc1cc2c(C#N)n3c(c2cc1OC)C(=O)C(c1ccccc1)Oc1ccccc1-3` (stereo unspecified), the growth was 80.3%.

The next experiment relates to DU-145 prostate. Described as above. The following applies: 10 µM unless noted.
For `COc1ccc(-c2cn(-c3ccccc3)c(-c3ccccc3)n2)cc1OC`, the growth is -22.9% (active).
Consider `O=c1ccn(C2OC(CO)C(O)C2F)c(=O)[nH]1` (stereo unspecified), for which the growth is 119%.
Turning to `c1ccc(N2CCN(c3nncc4ccccc34)CC2)nc1`, the growth was 99%.
The same measure, in the same setting: the figure for `CCOc1ccccc1C(=O)OCC(=O)Nc1cccc(S(=O)(=O)N(C)C)c1` is 115%; for `O=[N+]([O-])c1ccc(N/N=C\c2ccccc2[N+](=O)[O-])nc1` it is 101%; for `O[C@@H]1Cc2ccc3ccccc3c2N[C@H](c2ccoc2)C1` it is 112%.
Regarding `CCOC(=O)/C=C(/C)Sc1cc(O)c2ccccc2c1O`, the growth was -100% (active).
On the same count and under the same terms, the figure for `CCc1ccc(CCN2C(=O)c3ccccc3C2=O)nc1` is 118%; for `O=C1C(=O)c2ccc(Br)cc2-c2cc(Br)ccc21` it is 68.4%; for `COc1cc(/C=C/C(=O)N2CCN(C(=O)/C=C/c3ccccc3)CC2)cc(OC)c1OC` it is 129%.
For `Cc1nn(-c2ccc(Cl)cc2)c2nc3c(nc12)C(=O)c1ccccc1-3`, the growth was 77.8%.
As to `COc1cc(C2NC(c3ccc(Cl)cc3)C(C)/C(=N/NC(N)=S)C2C)cc(OC)c1OC` (stereo unspecified), the growth is 117%.
On the same count and under the same terms, the figure for `COC(=O)c1ccc2c(c1)nc(-c1ccc(O)c(OC)c1)n2-c1cc(C(C)(C)C)[nH]n1` is 118%; for `COC(=O)[C@]1(C(C)C)N[C@H](c2cn(-c3ccccc3)nc2-c2ccccc2)[C@@H]2C(=O)N(c3ccc(Cl)cc3)C(=O)[C@@H]21` it is 111%.
As for `C[n+]1c2ccccc2c(NC2CCNCC2)c2[nH]c3ccccc3c21`, the growth is -1.88% (active).
For `COc1cc2c(cc1OCCCCCn1c(-c3ccc(OCc4ccccc4)cc3)nc3cc(N4CCOCC4)ccc31)N=C[C@@H]1CCCN1C2=O`, the growth was 29.7%.
The same measure, in the same setting: to `CSc1nnc(C2=CC(=O)c3ccccc3C2=O)n1-c1ccccc1` belongs 104%; to `COc1cccc2c1O/C(=C\c1c([N+](=O)[O-])ncn1C)C2=O`, 102%.
For the molecule `CCC1=C(c2ccc(OC)cc2)C(C)(C)Oc2c1ccc(O)c2CN1CCCC1`, the growth is 64.8%.
Consider `CCCCn1c(Cc2ccc(Cl)cc2)nc2cc(OC)c(OC)cc2c1=O`, for which the growth was 75.5%.
On to `ClC1C2CC(c3ccccc32)C1Cl` (stereo unspecified), for which the growth is 118%.
Turning to `CC(c1ccccn1)C(C)(O)C(C)c1ccccn1` (stereo unspecified), the growth was 101%.
`O=C(Nc1ccccc1Cl)c1cnc2ccc(C3CCNCC3)cn12`: the growth is 56.7%.
Turning to `O=C(OCCBr)c1ccc(Cl)c([N+](=O)[O-])c1`, the growth is 14.6%.
The same measure, in the same setting: the figure for `CO[C@H]1/C=C/O[C@@]2(C)Oc3c(C)c(O)c4c(O)c(c(/C=N/N5CCN(C)CC5)c(O)c4c3C2=O)NC(=O)/C(C)=C\C=C\C(C)[C@H](O)[C@@H](C)[C@@H](O)[C@@H](C)[C@@H](OC(C)=O)[C@@H]1C` (stereo partly specified) is 104%.
With `CC(=O)c1nc2ccccc2n1CCn1cc(CC(N)C(=O)O)c2ccccc21` (stereo unspecified), the growth was 104%.
Same read-out and setting: to `CCCCCCOc1ccc(/C=N/NC(N)=S)cc1` belongs 71.9%.
For `Cc1ccccc1NC(=O)c1cc2ccccc2cc1O`, the growth was 20.2%.
Still for that read-out and setting: the figure for `CC[C@]1(O)CC2CN(CCc3c([nH]c4ccccc34)[C@@](C(=O)OC)(c3cc4c(cc3OC)N(C)[C@H]3[C@@](O)(C(=O)OC)[C@H](OC(C)=O)[C@]5(CC)C=CCN6CC[C@]43[C@@H]65)C2)C1` (stereo partly specified) is -39.8% (active).
As for `CN(C)c1ccc(/C=C(\C#N)c2nc3ccccc3c(=O)[nH]2)cc1`, the growth is 93%.
In the case of `CC(=O)c1cc(C(=O)c2ccc3c(c2)Sc2ccccc2N3)c2c(C)cc(C)cn12`, the growth was 2.22% (active).
With `CCn1c2ccccc2c2ccc(C(C)=O)cc21`, the growth is 93.5%.
On the same count and under the same terms, to `Clc1ncn[nH]1` belongs 110%; to `Cc1cc(N2CCOCC2)nc(N2CCOCC2)n1`, 117%.
Consider `Oc1ccc(Cc2ccc(O)c(C3CC(c4ccc(Cl)cc4)=NN3)c2)cc1C1CC(c2ccc(Cl)cc2)=NN1` (stereo unspecified), for which the growth was 32.6%.
On to `c1cncc(CNc2ccccc2-c2nnc(Nc3ccc4c(c3)OCO4)o2)c1`, for which the growth was 1.3% (active).
As to `COc1cc2c(C#N)n3c(c2cc1OC)C(=O)C(c1ccccc1)Oc1ccccc1-3` (stereo unspecified), the growth is 72.8%.
